# KB-3-1 tox: kills parental KB-3-1 adenocarcinoma cells; AID 1347075; Potency, µM (doses to about 46.1 µM), most hits filed as cytotoxic; KB-3-1 viability, CellTiter-Glo ATP luminescence, 72 h; 400,000 compounds, 1.4% hits; further: on the % scale 0 is the no-effect control and ±100 the full control effect; nearly all actives have a fitted effect of over 60% in size
#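 Cytotoxicity measured as CellTiter-Glo luminescence after 72 h at 37 C. Compound titrations were pinned onto drug-naive KB-3-1 parental adenocarcinoma cells grown in DMEM with 10% FBS, and normalized data fitted to concentration-response curves.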
# KB-V1 MDR tox: KB-V1 MDR subline cytotoxicity; KB-V1 MDR cells viability, CellTiter-Glo, 72 h; Potency, µM (series often up to 46.1 µM), actives largely listed as cytotoxic; 400,000 compounds, 3.4% hits; further: on the % scale 0 is the no-effect control and ±100 the full control effect; nearly all actives have a fitted effect of over 60% in size
#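 KB-V1 MDR subline cells in DMEM (phenol-red free, 10% FBS) exposed to compounds in qHTS concentration series for 72 h at 37 degrees C. Viability read by CellTiter-Glo luminescence; concentration-effect curves fitted after normalization and correction.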
# HT1080NT lethal: kills 2HG-producing HT-1080-NT fibrosarcoma cells. AID 686970. 360,000 compounds, 1.6% hits. Potency, µM (doses to about 46.1 µM), inactives show at the top dose activity, negative = less viability, usual class: cytotoxic. HT-1080-NT fibrosarcoma viability, CellTiter-Glo ATP luminescence, 48 h;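 further: NT is the 2HG producing partner of a matched IDH1 knockdown line; 0% = DMSO-treated cells and -100% = media-only wells without cells; nearly all actives have a fitted effect of over 55% in size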
#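 HT-1080-NT fibrosarcoma cells (2HG-overproducing), 750 cells/well in RPMI with 5% FBS, dosed after 2 h and incubated 48 h at 37C. CellTiter-Glo luminescence normalized to DMSO and no-cell wells; concentration-response curves fitted and classed.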
# MCF10A rereplic: induces DNA re-replication in MCF 10a normal breast cells. MCF 10A DNA re-replication, Hoechst nuclear intensity, 48 h. Potency, µM (top dose mostly 46.1 µM), for the others: at the top dose activity, positive = re-replication, actives largely listed as activators. 350,000 compounds, 2.9% hits; further: % of control where 0% means no effect; nearly all actives have a fitted effect of over 50% in size
# SW480 rereplic: DNA re-replication induction in SW480 cells | SW480 DNA re-replication, Hoechst DNA content imaging, 48 h | Potency, µM (top dose mostly 46.1 µM), for inactives: at the highest dose re-replication activation, most hits filed as activators | 340,000 compounds, 1.8% hits; further: % of control where 0% means no effect; nearly all actives have a fitted effect of over 55% in size
#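 First, 250 cells per well were seeded. Next, compound or vehicle (23 nL) was pinned in, plates sat 48 hr at 37 C. Finally Hoechst was added for 40 min before fluorescence scanning.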
# HT1080 IDH1KD tx: toxicity to HT-1080 IDH1 knockdown cells (counter line) | HT-1080 IDH1 knockdown viability, ATP luminescence, 48 h | 360,000 compounds, 2% hits | Potency, µM (titrated, usually from 46.1 µM), without a hit: at the highest dose activity, negative = toxicity, usual class: cytotoxic;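 further: 0% = DMSO wells and -100% = cell-free medium wells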
#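 IDH1KD HT-1080 cells, 750/well, RPMI + 5% FBS; compound pinned after 2 h settling; 48 h, 37 °C; CellTiter-Glo luminescence; % activity normalised to DMSO and no-cell wells; curves fitted, classed by r2 and efficacy.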
# * marks the source's active call; other numbers are inactive results; i = inactive; ? = inconclusive; · = not tested or not shown; [ ] = another dose, or the depositor's remark. Sampled rows, rich in hits. Any-hit rate of the full collection: about 7.9%. The call rests on the fitted dose curve; in most records, active means well fitted curve in the direction sought with a large enough effect; inconclusive means small, poorly fitted or top-dose-only effect, or another doubt; inactive means no such curve, though single readings can be large; an effect the other way counts as inactive or inconclusive. Potency means the concentration at half of the fitted maximal effect.
SMILES,KB-3-1 tox,KB-V1 MDR tox,HT1080NT lethal,MCF10A rereplic,SW480 rereplic,HT1080 IDH1KD tx
CCCCN1CCCc2cc(CN(CCCN3CCOCC3)C(=O)Nc3ccc(OCC)cc3)ccc21,i,i,·,·,·,·
CCCN1CNc2c(c(=O)[nH]c(=S)n2CCc2ccccn2)C1,·,·,20%,·,·,1%
CNC(=S)N(CCc1c(C)[nH]c2ccc(OC)cc12)Cc1ccco1,i,i,-5%,25%,?,0%
CC(C)C[C@@H](CN1CCC[C@H]1CN1C(=O)C(=O)NC[C@@H]1Cc1ccc(O)cc1)N1C[C@H](Cc2ccccc2)N(CC2CCCCCC2)C(=O)C1=O,i,i,?,·,·,?
COc1cccc(C(=O)N2CCC(CCC(=O)Nc3cccc(C)c3)CC2)c1,i,i,-7%,6%,-7%,0%
COc1ccc(C2CC(c3ccccc3)=NN2C(=O)CN2CCN(Cc3ccccc3)CC2)cc1 (stereo unspecified),?,23µM*,10%,-1%[9.22 µM],11%,5%
COc1ccc(NS(=O)(=O)c2ccc(C)c(C(=O)NCc3ccccc3CN3CCCC3)c2)cc1,i,i,-12%,·,·,-7%
N#CC1=C(N)NC(SCc2ccc(F)cc2)=C(C#N)C12CCCCC2,23µM*,?,21µM*,8.2µM*,?,23µM*
O=C1CN(C(=O)Cc2ccc(F)cc2)C(c2ccccc2)c2cc(Cl)ccc2N1 (stereo unspecified),i,i,·,·,·,·
Cc1ccccc1-n1c(SCC(=O)Nc2ccccc2Cl)nc2n[nH]c(C)c2c1=N,?,i,?,?,-6%,?
Cc1cccc(-c2noc(-c3ccc(N4CCN(C)CC4)c([N+](=O)[O-])c3)n2)c1,18µM*,i,·,·,·,·
Cc1ccc(C)c(S(=O)(=O)N2CCN(C(=O)C3CCN(c4ncnc5sc(C)c(C)c45)CC3)CC2)c1,23µM*,?,5%,21µM*,21µM*,-10%
CCN1CCN(C(CCc2ccccc2)C(=O)NC2CCCCC2)CC1 (stereo unspecified),i,i,-4%,·,·,3%
Cc1cc(-c2nc(C)c(-c3nnc(SCC(=O)Nc4cc(Cl)cc(Cl)c4)n3C)s2)no1,i,i,?,11%,-4%,4%
CCC(C)Sc1ccc(-c2nc3ccc(C)cn3c2NCc2ccccc2)cc1 (stereo unspecified),?,?,-12%,?,23%,-10%
O=C(COc1ccc([N+](=O)[O-])cc1)NC(=O)NC1CCS(=O)(=O)C1 (stereo unspecified),i,i,1%,1%,-1%,10%
O=C(CCN1C(=O)c2cccc3cccc(c23)C1=O)NC1CCS(=O)(=O)C1 (stereo unspecified),i,i,20%,-2%,-18%,14%
NS(=O)(=O)c1ccc(NC(=O)c2cc(Cl)ccc2Cl)cc1,i,i,-6%,19%,1%,-6%
Cc1ccc(-c2nc3sc(C(N)=O)c(N)c3c3c2CCCC3)cc1,i,?,12%,5.2µM*,16µM*,2%
Cc1ccnc(N2CCCC(C(=O)NCc3cccs3)C2)n1 (stereo unspecified),i,i,0%,?,-10%,-7%
Cc1ccc(S(=O)(=O)Nc2cccc(C(=O)NCC3CCCO3)c2)cc1F (stereo unspecified),?,?,1%,9%,-10%,-26%
Cn1c(=O)c2c(nc(NCc3ccccc3)n2CCCc2ccccc2)n(C)c1=O,?,2.9µM*,-7%,?,-6%,-15%
Cc1ccc(-c2[nH]ncc2CNCc2ccccc2)cc1,i,i,·,·,·,·
CCCC1N=C2c3ccccc3N=C(SCC(=O)NCCc3ccc(Cl)cc3)N2C1=O (stereo unspecified),i,i,·,·,·,·
O=C(NCc1ccccc1)[C@]1(C(F)(F)F)C[C@H](CCc2ccccc2)CCCO1,i,i,0%,1.8µM*,-4%,2%
SMILES,KB-3-1 tox,KB-V1 MDR tox,HT1080NT lethal,MCF10A rereplic,SW480 rereplic,HT1080 IDH1KD tx
CCCCNC(=S)NCC(c1ccccc1)c1c[nH]c2ccccc12 (stereo unspecified),i,?,?,?,?,?
O=c1c2cn[nH]c2nc(SCc2ccccc2F)n1-c1ccc(Br)cc1,i,i,0%,18µM*,?,18µM*
CC(Oc1ccccc1)C(=O)N[C@@H]1C(=O)N2[C@@H]1SC(C)(C)[C@@H]2C(=O)OCc1ccccc1 (stereo partly specified),i,?,·,·,·,·
O=C(Nc1ccccc1)C1=C[C@H](c2ccc(C(F)(F)F)cc2)C[C@H](OCc2ccc(CO)cc2)O1,i,i,?,26µM*,1%,-15%
N=c1c(C(=O)NCc2ccc(F)cc2)cc2c(=O)n3ccccc3nc2n1Cc1cccnc1,i,?,-4%,5.8µM*,?,-2%
COc1ccc2c(c1)-c1nc(NC(=O)c3ccco3)sc1CC2,i,13µM*,10%,?,4%,9%
CCC(=O)/C=C1\Sc2ccc(OC)cc2N1CC,?,15µM*,-23%,23%,-4%,-10%
Cc1noc(C)c1NC(=O)N(C)C[C@@H]1OCc2cnnn2CCCC(=O)N([C@H](C)CO)C[C@@H]1C,i,i,2%,·,·,-2%
COc1cc(-c2nc3ccc(C)cn3c2NCc2ccccc2)ccc1SC1CCCCC1,i,?,?,18µM*,?,?
COc1ccc(CNC(=O)CCC(=O)Nc2nnc(CC(C)C)s2)cc1,i,i,-5%,0%,2.9µM*,3%
O=c1oc2ccccc2cc1-c1nc2c(s1)CCCC2,?,?,-2%,1.2µM*,1.2µM*,-3%
Cc1cccc(CN2[C@H](COCc3ccccc3)C=CS2(=O)=O)c1,i,i,3%,·,·,8%
COc1ccc2c(c1)C(=O)CC(c1ccc3c(c1)OCCO3)O2 (stereo unspecified),i,i,-21%,-7%,0%,-18%
Cc1cc(C)n2nc(SCC(=O)Nc3ccc(F)cc3[N+](=O)[O-])nc2n1,i,21µM*,1%,1%,-3%,0%
CNC(=O)CC1C(=O)N(Cc2ccccc2)C(=S)N1NC(=O)c1cccc(F)c1 (stereo unspecified),i,21µM*,-1%,-7%,-9%,-2%
COc1cccc(-c2nnc(NC(=O)c3cccc(F)c3)o2)c1,i,?,-4%,23µM*,21%,-9%
COc1cccc(S(=O)(=O)Nc2ccc3c(c2)C(=O)N(C)C[C@H](OC)[C@H](C)CN(Cc2ccccc2F)[C@@H](C)CO3)c1,?,15µM*,?,·,·,?
Cc1cc(C)cc(NC(=O)CSc2ccc(-c3cccs3)nn2)c1,i,i,-19%,11%,17%,-28%
CCCN(CC(=O)Nc1cc(Cl)ccc1Cl)C(=O)/C=C/c1cc(OC)ccc1OC,i,i,-1%,21µM*,?,-7%
